Only some compounds are listed: those with a hit (about 4.4% of all), similar ones and a draw of the others.
TRHR ag = TRH receptor (human) agonism | P34981 | TRHR cells, calcium flux fluo-8, FDSS agonist mode | activation, % at 2 µM | hit rate 0.18% among 360,000 | AID 493084; further: 0% is about no effect
Target sequence (P34981 whole entry, looked up): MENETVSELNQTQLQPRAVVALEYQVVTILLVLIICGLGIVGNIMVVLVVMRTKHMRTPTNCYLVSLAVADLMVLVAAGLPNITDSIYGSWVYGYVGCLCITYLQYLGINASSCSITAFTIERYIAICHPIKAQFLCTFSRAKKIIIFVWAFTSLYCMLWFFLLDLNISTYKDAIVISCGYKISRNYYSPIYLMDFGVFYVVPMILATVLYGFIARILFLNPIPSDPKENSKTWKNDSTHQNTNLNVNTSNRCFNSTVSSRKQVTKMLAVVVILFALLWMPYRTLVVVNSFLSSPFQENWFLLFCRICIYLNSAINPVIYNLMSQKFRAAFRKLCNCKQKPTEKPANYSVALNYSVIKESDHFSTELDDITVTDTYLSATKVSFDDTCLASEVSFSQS
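Agonist-mode FDSS calcium read (Ex 480/Em 530, 1 s cycles) in 1536-well TRHR cells with fluo-8 dye, after 10-cycle baseline and 23 nL compound addition; TRH at EC20 (10 nM final) added afterwards for the enhancer phase.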
D1 antag = antagonists of human D1 dopamine receptor | P21728 | HEK293 TREx D1 cells, calcium flux, dopamine EC80; active compounds read low | activity change, negative = inhibition, % at 10 µM | hit rate 3.2% among 360,000 | AID 504652; in the data active means activity change below about -30%; further: on the % scale 0 is the no-effect control and ±100 the full control effect
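Calcium flux readout: force-coupled, inducible Hek293 Trex D1 line, cells induced overnight at 30 C with tetracycline, dye-loaded 30–90 min at RT. Antagonism scored against EC80 dopamine challenge given 180 s after compound.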
USP1-UAF1 inh = blocks the human USP1/UAF1 deubiquitinase complex | O94782 | hit rate 0.23% among 390,000 | AID 743255 | recombinant USP1/UAF1, Ub-Rhodamine cleavage fluorescence | Potency, µM (highest dose often 57.1 µM), for the others: at the top dose activity change, negative = inhibition, actives largely listed as inhibitors; active means well fitted inhibition curve with a large enough effect; inconclusive means small, poorly fitted or top-dose-only effect; inactive means no such curve, though single readings can be large or run the other way; further: potency means the concentration at half of the fitted maximal effect; on the % scale 0 is the no-effect control and ±100 the full control effect; nearly all actives have a fitted effect of over 60% in size
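High-throughput fluorogenic screen: 1nM USP1/UAF1 complex, Ub-Rho substrate 150nM final, 50mM HEPES pH 7.8 with 0.5mM EDTA, 0.1 mg/ml BSA, 1mM TCEP and 0.01% Tween-20.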
D1 agonist = activates the human D1 dopamine receptor | P21728 | HEK293 T-REx D1 cells, calcium flux, agonist mode | activation, % at 2 µM | hit rate 1% among 360,000; further: 0% is about no effect
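Inducible HEK293 T-REx D1 cells, force-coupled to calcium signalling, were plated at 4000 cells/well with tetracycline and held overnight at 30 C. After no-wash calcium dye loading, compound-evoked calcium rise over 180 s flagged agonists.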
TRHR enhancer = allosteric enhancers of human TRH receptor | AID 493056 | P34981 | enhancement, % at 2 µM | TRHR cells, fluo-8 calcium fluorescence, EC20 TRH enhancement | hit rate 0.66% among 360,000; in the data active means enhancement above about 30%; further: 0% is about no effect
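Enhancer read-out: after compound pinning and an initial kinetic agonist-mode read, an EC20 of TRH (10 nM final) was injected and fluo-8 calcium signal (Ex 480/Em 530) followed at 1 s/cycle for 100 cycles in TRHR-expressing cells.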
D1 potentiator = human D1 dopamine receptor positive modulation; P21728; HEK293 TREx D1 cells, calcium flux, dopamine EC20 potentiation; potentiation, % at 10 µM; hit rate 0.036% among 360,000; AID 504651; in the data active means potentiation above about 30%; further: 0% is about no effect
An asterisk follows results filed as active; ? = inconclusive; / = no result given. Unless noted, no stated cut-off is given here; in the data, active means activation above about 30%; inactive means the rest.

SMILES	TRHR ag	D1 antag	USP1-UAF1 inh	D1 agonist	TRHR enhancer	D1 potentiator
CCN(CC)c1ccc(CNCCc2ccc(F)cc2)cc1	1	4	-11%	64*	1	1
CCCCOCCCn1c(N)c(C(=O)OC(C)COC)c2nc3ccccc3nc21 (stereo unspecified)	-1	-8	-20%	-1	4	-6
Nc1c(C(=O)OCc2ccccc2)c2nc3ccccc3nc2n1Cc1cccs1	0	-30*	-25%	2	-3	-4
Cc1ccc(Sc2ccc(C=C3C(=O)N(C)C(=O)N(C)C3=O)o2)cc1	0	-9	-3%	3	10	5
C=C(C)CN1CC[C@]23c4c5ccc(O)c4O[C@H]2c2[nH]c4ccccc4c2C[C@@]3(O)C1C5	0	-80*	/	-1	8	-4
CCN(CC)C(=O)c1ccc2c(c1)C1C=CCC1C(C(=O)O)N2 (stereo unspecified)	1	-13	25µM*	3	-4	0
Cc1oc2cc3oc(=O)c(CCC(=O)N4CCCCC4)c(C)c3cc2c1C	-1	-22	?	10	3	-2
CCC(C)NC(=O)c1c(N)n(CCCOC)c2nc3ccccc3nc12 (stereo unspecified)	2	1	32µM*	3	1	2
CCOc1ccccc1CN1C2CCC1CC(c1ccc(C)cc1)C2 (stereo unspecified)	0	-41*	-20%	13	19	-7
CCOc1ccc(N2C(=O)NC(=O)/C(=C\c3ccccc3[N+](=O)[O-])C2=O)cc1	1	-46*	-7%	1	-2	5
CN1C2CCC1CC(OC(=O)c1ccc(Cl)cc1)C2 (stereo unspecified)	1	2	1%	6	3	-2
O=C(N=Nc1c(O)[nH]c(=O)[nH]c1=O)C1COc2ccccc2O1 (stereo unspecified)	0	-37*	?	2	-7	-10
CCN1CCN(S(=O)(=O)c2ccc(Cl)nc2)CC1	0	-35*	-2%	6	-5	-4
O=c1c2ccccc2nc(/C=C\c2cccc(Br)c2)n1-c1ccc(O)cc1	1	8	-14%	5	3	-1
COc1ccc(N2C(=O)NC(=O)/C(=C\c3ccccc3[N+](=O)[O-])C2=O)cc1	1	-3	-22%	1	4	0
CCOc1ccc(N2C(=O)/C(=C/c3ccco3)C(=O)NC2=S)cc1	1	-20	22µM*	3	-6	-13
Clc1ccc2c(c1)C(c1ccccc1Cl)=NCc1nnc(N3CCN(CCOc4ccccc4)CC3)n1-2	-1	-22	-23%	39*	13	-10
CCN(CC)CCNCC(=O)Nc1ccc(Cl)cc1C(=O)c1ccccc1	0	-38*	-3%	1	-2	-4
N#Cc1ccc(C(=O)N2CCN(c3nc4ccc(F)cc4s3)CC2)cc1	0	/	?	8	-6	-2
O=C1NC(=O)N(c2ccccc2)C(=O)/C1=C\c1ccc([N+](=O)[O-])o1	3	-9	/	5	8	9
O=C(COc1ccccc1[N+](=O)[O-])N1CCN(CCc2ccncc2)CC1	0	-4	-24%	3	0	0
CNS(=O)(=O)c1ccc(N=Cc2c(O)n(-c3cccc(C)c3)c(=O)[nH]c2=O)cc1	0	-10	-5%	3	-5	0
COc1ccc(/C=C/c2nc(-c3ccccc3O)n(-c3ccccc3)n2)cc1OC	3	-1	?	3	-8	1
CCc1ccc(CNCCc2ccc(F)cc2)cc1	-1	-11	-13%	62*	10	-7
CC1(C)CN=C(Nc2ccc(F)c(Cl)c2)S1	5	2	-4%	34*	-2	5
N#Cc1cc2c(nc1SCC(=O)Nc1ccc(F)c(Cl)c1)C1CCN2CC1	0	5	-7%	1	6	-1
CN1CCN(Cc2c(F)cccc2Cl)CC1	0	-11	-25%	5	7	-6
O=C(Nc1ccc(F)c([N+](=O)[O-])c1)c1cccn(Cc2ccccc2)c1=O	1	/	4%	1	-1	-3
Cc1ccc(-n2c(/C=C/c3cc(Br)cs3)nc3ccccc3c2=O)cc1C	0	-5	-10%	1	-16	2
